Results as given in PubChem BioAssay AID1076 (NMMLSC, 2008).
Active and inactive are the calls of the source.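 The calls were made as follows: active = cell event count below 40, meaning activity score above 60 where score is 100 minus count; inactive = the rest.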

Assay: cytotoxicity in LNCaP prostate cells – cell-based, cell event count, single point, cytotoxicity control for prostate differentiation activator project, confirmation (AID 1076);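 also: counts scatter-gated live cells after medium removal discards detached dead cells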
Settings: LNCaP cell loss, flow cytometry event count, 4 d, stronger effect = lower value

SMILES | cell event count (at 100 µM) | cell event count (event count, at 10 µM)
COc1ccc(Cc2noc(-c3ccc(C)cc3)n2)cc1 | 70 (inactive) | 152
CCN(CCNC(=O)C1CCN(Cc2nc(-c3cccc(Cl)c3)oc2C)CC1)c1ccccc1 | 3 (active) | 83
COc1ccc(Cc2nc(-c3ccc(-n4cccc4)cc3)no2)cc1OC | 17 (active) | 28
CCN(CC)CCNC(=O)c1cc2c(-c3ccc(Cl)cc3)nn(C)c2s1 | 25 (active) | 25
Cc1ccc(NC(=O)N2CCCN(Cc3ccc(F)cc3)C2)cc1C | 13 (inactive) | 142
COc1ccc(CN2C(=O)C(O)(CC(=O)c3c(C)n[nH]c3C)c3ccccc32)cc1OC (stereo not drawn) | 284 (inactive) | 248
Cc1ccc2c(c1)c1c(n2CC(O)Cn2c(C)nc3ccccc32)/C(=N\O)CCC1 (stereo not drawn) | 16 (inactive) | 454
Cn1nc(-c2ccc(Cl)cc2)c2cc(C(=O)NCCCN3CCCC3)sc21 | 19 (inactive) | 104
Cc1ccc2c(c1)c1c(n2CC(O)CNC(CO)(CO)CO)CCCC1 (stereo not drawn) | 70 (inactive) | 392
Cc1ccc(-c2noc(CCC(=O)NCCCN3CCN(c4ccc(F)cc4)CC3)n2)cc1 | 14 (inactive) | 98
CCOc1ccc(-n2cc(C(=O)N3CCC(C)CC3)c3cc(OC)c(OC)cc3c2=O)cc1 | 202 (inactive) | 251
COC(=O)c1ccc2c(=O)n(Cc3ccco3)c(SCC(=O)Nc3ccc(C)c(Cl)c3)nc2c1 | 138 (inactive) | 146
Oc1c(CN2CCCCC2)cc(COCc2ccccc2)c2cccnc12 | 35 (inactive) | 92
CCOC(=O)C1CCCN(C(=O)Cn2cccc2C(=O)c2ccccc2)C1 (stereo not drawn) | 201 (inactive) | 166
